Assay results reported in ChEMBL document CHEMBL3988442, “University of Dundee, Small-Polar-MMV Screening Library” (2021).

Legend:
[1] = molecular target: T1, Aspartate--tRNA(Asp/Asn) ligase (Mycobacterium tuberculosis (strain ATCC 25618 / H37Rv)) (UniProt P9WFW3); experiment: Assay for Asp RNA synthetase-1 from Mycobacterium tuberculosis; assay type: functional; design: scale not given: direction of the effect not stated beside the values; details: 30 µM; also: in the data most compounds retested in dose-response had high values
T1 sequence (whole entry): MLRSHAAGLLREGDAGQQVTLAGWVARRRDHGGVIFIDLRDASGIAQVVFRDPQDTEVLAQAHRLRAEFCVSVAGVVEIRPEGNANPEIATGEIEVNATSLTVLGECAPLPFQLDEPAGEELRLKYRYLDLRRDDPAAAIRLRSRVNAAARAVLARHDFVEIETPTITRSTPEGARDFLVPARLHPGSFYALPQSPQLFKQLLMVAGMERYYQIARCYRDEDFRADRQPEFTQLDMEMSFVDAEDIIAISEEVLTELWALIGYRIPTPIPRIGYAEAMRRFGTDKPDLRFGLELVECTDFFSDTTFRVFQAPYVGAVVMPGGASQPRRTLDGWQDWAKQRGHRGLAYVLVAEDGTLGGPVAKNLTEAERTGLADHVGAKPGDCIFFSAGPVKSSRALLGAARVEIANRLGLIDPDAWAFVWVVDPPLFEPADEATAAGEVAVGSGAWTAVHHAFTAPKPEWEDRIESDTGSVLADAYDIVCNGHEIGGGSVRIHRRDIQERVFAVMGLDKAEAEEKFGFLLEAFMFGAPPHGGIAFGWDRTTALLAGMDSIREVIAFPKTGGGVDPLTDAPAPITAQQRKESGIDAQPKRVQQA

[2] = molecular target: Shiga toxin 2 (Escherichia coli O157:H7) (UniProt P09385+P09386); experiment: E. coli 0.157:H7 Shiga Toxin SOP - stx2 screening assay; assay type: functional; design: scale not given: direction of the effect not stated beside the values; details: 30 µM

Structure (SMILES) | Percent Effect [1] [%] | Percent Effect [2] [%]
Cc1ccc(CNC(=O)CN2CCN(CC(O)C3CC3)CC2)cc1 (stereo unspecified) | 1.21 | -15.5
Cn1c(CC2CCS(=O)(=O)C2)nnc1SCCOc1ccccc1F (stereo unspecified) | 2.75 | -10.2
COc1ccc(C(=O)N2CCCC(C)C2)cc1F (stereo unspecified) | 0.26 | 13.7
Cc1csc(CNC(=O)NC2CCN(c3ncccn3)CC2)n1 | 2.39 | -1.46
O=C(CC1CCCO1)NCc1ccccc1Cn1cncn1 (stereo unspecified) | -3.17 | 31.5
CC1CN(C(=O)CN(Cc2ccccc2Br)C2CC2)CCO1 (stereo unspecified) | 2.59 | 29.2
CCc1nc(C2CCCN2Cc2nnc(Cc3ccccc3)o2)no1 (stereo unspecified) | -0.231 | 6.08
Cc1cc(-c2nnn(CCNS(C)(=O)=O)n2)ccc1F | -2.07 | -10.6
CN(Cc1ccccc1)CC(O)Cn1cnc2ccccc2c1=O (stereo unspecified) | -0.611 | -4.12
Cn1nc2c(cc1=O)CN(Cc1coc(-c3cccs3)n1)CC2 | 39.2 | -29.8
CC(C)c1nc2c(n1C)CCN(Cc1nc(-c3cccs3)no1)C2 | -1.02 | -0.957
CC(C)CN1Cc2c(C(=O)N(C)C)ncn2-c2ccccc2S1(=O)=O | -2.86 | 4.89
CN(CC(=O)N1CCCC1Cn1cccn1)C1CC1 (stereo unspecified) | -2.14 | 12.6
Cc1nc(C)n(CC2CCCN(CCOc3cccc(C#N)c3)C2)n1 (stereo unspecified) | 2 | 12.2
CC(C1CC1)N(C(=O)NCCCn1nc2ccccn2c1=O)C1CC1 (stereo unspecified) | 1.26 | -15.6
CNC(=O)CS(=O)(=O)Cc1coc(-c2ccc(F)cc2)n1 | -1.26 | -3.77
O=C1CCSCC(C(=O)N2CCCC2)N1 (stereo unspecified) | -3.45 | -6.39
CCS(=O)(=O)N1C[C@@H](OCc2cccnc2)[C@H]2OCCC[C@H]21 | 3.4 | 5.21
